Only some compounds are listed: those with a hit (about 3.5% of all), similar ones and a draw of the others.
FBW7 act – activators of human E3 ligase FBW7; Q969H0; AlphaScreen FBW7–phospho-cyclin E peptide binding, activator screen; normalized activity (activation), % at 26.1 µM; 650,000 compounds, 0.13% hits; in the data active = normalized activity above about 1.9%;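 note: purified mutant Fbw7 with reduced substrate affinity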
TEAD-YAP block – TEAD-YAP interaction inhibition | 640,000 compounds, 1.4% hits | inhibition, % at 9.12 µM | HEK-TIYL cells, TEAD-Gal4/YAP UAS-luciferase luminescence | AID 1259422; in the data active = inhibition above about 32%
MITF inh – human MITF inhibition, primary screen; O75030; AlphaScreen MITF homodimerization, bead proximity signal; inhibition, % at 2.6 µM; 650,000 compounds, 0.91% hits; in the data active = inhibition above about 50%
GPR151 ag – human GPR151 activation. PathHunter beta-arrestin GPR151 cells, luminescence. AID 1508602. Q8TDV0. activation, % at 11.2 µM. 650,000 compounds, 1% hits; in the data active = activation above about 4.9%
Target sequence (Q8TDV0 whole entry, looked up): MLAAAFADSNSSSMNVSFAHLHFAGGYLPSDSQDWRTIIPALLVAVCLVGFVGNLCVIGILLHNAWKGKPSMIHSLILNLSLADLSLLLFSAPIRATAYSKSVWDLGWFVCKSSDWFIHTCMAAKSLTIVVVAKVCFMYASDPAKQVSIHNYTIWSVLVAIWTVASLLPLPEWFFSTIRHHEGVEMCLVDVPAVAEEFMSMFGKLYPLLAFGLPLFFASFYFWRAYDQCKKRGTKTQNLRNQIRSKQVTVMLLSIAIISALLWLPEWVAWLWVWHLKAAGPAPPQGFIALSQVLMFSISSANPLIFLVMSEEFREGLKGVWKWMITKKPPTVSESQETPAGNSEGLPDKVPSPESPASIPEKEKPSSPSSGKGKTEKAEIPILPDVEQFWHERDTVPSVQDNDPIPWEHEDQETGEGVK
Numbers stand for hits; i = inactive.

SMILES	FBW7 act	TEAD-YAP block	MITF inh	GPR151 ag
COc1cccc(CC2(CO)CCCN(Cc3cc(OC)c(OC)c(OC)c3)C2)c1 (stereo not drawn)	i	i	i	i
O=C(c1cc(-c2ccc(Cl)cc2)on1)N1CCCCCC1	i	i	i	i
CCOC(=O)C1(C(F)(F)F)N=C(C(F)(F)F)Nc2ccc(OC)cc21 (stereo not drawn)	i	i	i	i
CCOC(=O)C1CCN(c2ccc([N+](=O)[O-])cc2C(=O)Nc2cc(OC)cc3cccnc23)CC1	2.1	i	i	i
C=CCn1c(-c2ccc(Cl)cc2)cnc1SCC(=O)Nc1sccc1C(N)=O	i	33.6	i	i
CCC(=O)Nc1ccc(C2=NNC(=NC3CC3)SC2)cc1	i	51	i	i
Cc1ncc2c(c1CNC(=O)C1CCCO1)CCN(C(=O)c1ccc(N3CCCC3)cc1)C2 (stereo not drawn)	i	i	i	i
CCN(CC)c1ccc(/C=N\Nc2cc(=O)n(C)c(=O)n2C)cc1	i	55	i	i
O=C(O)CCc1ccc(-c2ccc(Br)cc2)o1	i	i	55.7	i
Cc1ccc(C(C(=O)O)c2ccc(C)cc2)cc1	i	i	i	i
CC(=O)N1CCc2c(sc(NC(=O)/C=C/c3cccs3)c2C#N)C1	i	58	i	i
NS(=O)(=O)c1ccc(CCNC(=O)CSc2nc3cc4c(cc3c(=O)n2CCC2=CCCCC2)OCO4)cc1	i	i	i	i
Cc1ccc(/C(O)=C/C(=O)C(=O)Nc2ccccc2)cc1	i	i	i	i
CSc1ccccc1Nc1ncnc2c1cnn2-c1ccccc1	i	i	i	i
COc1cc(Nc2ccnc(N3CCCC3CO)n2)cc(OC)c1OC (stereo not drawn)	i	i	i	i
Cc1[nH]n(-c2ccccc2)c(=O)c1CCOC(=O)c1cccs1	i	i	i	i
Cc1ccc2oc(-c3ccc(N)cc3O)nc2c1	i	41	i	i
CN(C)c1ccc(/C=C(/C#N)C(=O)NCCc2c[nH]c3ccccc23)o1	i	i	i	i
COc1ccc(S(=O)(=O)Nc2cccc(SC)c2)cc1C	i	i	i	i
COc1ccc(S(=O)(=O)N2c3ccc(Br)cc3C(C)=CC2(C)C)cc1	i	55.2	i	i
O=C(NC1CC1)c1ccnc(Cl)c1	i	i	i	i
c1ccc(Cn2nnnc2-c2ccc(Nc3nccc(-c4cccc(N5CCOCC5)c4)n3)cc2)cc1	2.0	i	i	i
CCc1ccc2sc(N3CCC(C(=O)NC4CCCC4)CC3)nc2c1	i	65	i	i
Cc1cccc(NC(=O)CCN2C(=O)C3C4C=CC(C4)C3C2=O)c1C (stereo not drawn)	i	i	i	i
COc1cccc(Nc2nc(N3CCN(CCO)CC3)nc3c2cnn3C)c1	i	41.0	i	i
SMILES	FBW7 act	TEAD-YAP block	MITF inh	GPR151 ag
CC(=O)Nc1nc2c(C)cc(N)cc2s1	30	i	i	i
CCCc1cc(C(=O)Nc2cccc(O)c2)no1	i	74	i	i
C[C@H](Nc1nc(-c2cccc3ncccc23)cnc1N)c1ccccc1	i	60	i	i
Cc1cccc(C(=O)Nc2cccc(N3CCCS3(=O)=O)c2)c1	i	i	i	i
O=C(Nc1ccc(F)cc1)Nc1ccccc1Br	i	i	i	i
Cc1cccc(NC(=O)C2CCCN2C(=O)OCc2ccccc2)c1 (stereo not drawn)	i	i	i	i
COc1ccc(/C(C)=N\NC(=O)COc2ccc(C)cc2C)cc1OC	i	i	i	i
Nc1c(S(=O)(=O)O)cc(S(=O)(=O)O)c2cccc(O)c12	i	i	i	i
Cn1nc(CC(=O)Nc2ccc(Cl)cc2)c2ccccc2c1=O	i	39	i	i
CCOc1nc(Cl)nc(N2CCOCC2)n1	i	i	i	i
Cc1ccc2nc(-c3ccc(F)cc3)cn2c1	i	93	i	i
CO/N=C/c1ccc(OC)c(Oc2nc(OC)cc(OC)n2)c1	i	33	i	i
COc1ccc(S(=O)(=O)Nc2cc3c4c(oc3cc2C)CCCC4=O)cc1	i	55	i	i
COc1ccccc1CNc1ccc(C(=O)Nc2ccc(C)cc2C)cc1[N+](=O)[O-]	i	56.8	i	i
O=C(CCNS(=O)(=O)c1ccc2[nH]c(=O)ccc2c1)NCc1ccco1	i	i	i	i
Cc1ccc(S(=O)(=O)N2CCOCC2)c(C)c1N1CCCC1=O	i	i	i	i
CC1=CC2=NC(=O)/C(=C\c3ccc(OCc4ccc5c(c4)OCO5)c(Cl)c3)C(=N)N2O1	i	59	i	i
CC(=O)Nc1ccccc1N(C)S(=O)(=O)c1ccc(C)cc1	i	51	i	i
Cc1ccc(Nc2nc(NCc3ccco3)c3ccccc3n2)cc1	i	45.9	i	i
Cc1ccc(S(=O)(=O)Nc2ccccc2/C=N/n2cnnc2)cc1	i	51	i	i
CC(Sc1nnc(-c2ccc(C(C)(C)C)cc2)o1)C(=O)Nc1nccs1 (stereo not drawn)	i	52	i	i
N#Cc1ccccc1NC(=O)COC(=O)CSc1nnc(-c2ccc3c(c2)OCO3)o1	i	38	i	i
Nc1ccc2nc(SCC(=O)N3CCN(c4ccc(Cl)cc4)CC3)sc2c1	i	51.1	i	i
COc1ccc(-c2nc3c(C)cccn3c2NCC2CCCO2)c(OC)c1 (stereo not drawn)	i	i	i	i
O=C1c2ccccc2C(=O)N1CCCCNc1ccc(F)cc1F	i	i	i	i
SMILES	FBW7 act	TEAD-YAP block	MITF inh	GPR151 ag
CCCCC(=O)Nc1cc(OC)c(OC)cc1C(=O)O	2.2	i	i	i
CCCCN(CC)C(=O)C1c2cc(OC)c(OC)cc2C(=O)N2CCc3ccccc3C12 (stereo not drawn)	i	i	i	i
CC(C)Oc1cc(O)c2c(=O)c(-c3ccc(O)cc3)coc2c1	i	57	i	i
O=C(O)C1CCCCC1C(=O)CCCCOC(=O)C1CCCCC1C(=O)O (stereo not drawn)	i	i	i	i
Cc1ccc(/C=c2\sc3nnc(-c4ccccc4)n3c2=O)o1	i	i	i	i
CN(C)c1ccc(CN2CCN(Cc3ccc4c(c3)OCO4)CC2)cc1	i	i	53	i
CCOc1cc(CN2CCN(S(=O)(=O)Cc3ccccc3)CC2)ccc1OC	i	i	i	i
O=C(O)c1ccc(-c2cnc3ccc(NC4CCC(O)CC4)nn23)cc1 (stereo not drawn)	i	i	i	i
CCc1ccc(-n2c(SC(CC)C(=O)N3CCOCC3)nc3n[nH]c(C)c3c2=N)cc1 (stereo not drawn)	i	i	i	i
O=C(CSc1nnc2c(n1)[nH]c1ccc(Br)cc12)NCc1ccco1	i	i	i	i
CN1CC[C@@H](Oc2ccnc(C(=O)Nc3ccc4[nH]ncc4c3)c2)C1	i	66	i	i
COc1ccc(Nc2nc(N3CCCC3)c3ccccc3n2)cc1	i	37	i	i
O=C1C(Cl)=C(N2CCCCC2)C(=O)C(Cl)=C1/C=C/N1CCCCC1	i	i	86	i
Cn1nc(CC(=O)Nc2cccc(C(F)(F)F)c2)c2ccccc2c1=O	i	42	i	i
CCCCN(CCCC)S(=O)(=O)c1ccc(C(=O)Nc2sc3c(c2C(=O)OCC)CCN(C(C)C)C3)cc1	i	i	i	i
CC(C)CCn1c(SCC(=O)OCc2ccccc2)nc2c1c(=O)[nH]c(=O)n2C	i	i	i	i
O=C(NCc1cccc(C(F)(F)F)c1)C1CCN(c2ccc(Nc3ccc(-n4ccnc4)cc3)nn2)CC1	i	35	i	i
COc1ccc(NC(=O)CSc2nc3ccccc3nc2Cc2ccccc2OC)cc1Cl	i	i	i	i

Screens from PubChem BioAssay.
